Consider 63 compounds from the antibiotic and cytotoxicity screens of Wong et al. (2023).

Each structure is given as a SMILES string. In all, about 39,000 compounds went through this assay and about 3,300 (8.5%) were called active. Shown is part of a subset that was picked to be rich in actives.

The assay concerns HepG2. Description: cytotoxicity call (relative viability < 0.9). Conditions: 10 µM.
`C[C@H](CO)N1C[C@H](C)[C@H](CN(C)Cc2ccc(Oc3ccccc3)cc2)Oc2ccc(NS(=O)(=O)c3ccccc3)cc2CC1=O`: the cytotoxicity call is “inactive”.
In the case of `Cc1c(N)nc([C@H](CC(N)=O)NC[C@H](N)C(N)=O)nc1C(=O)N[C@H](C(=O)N[C@H](C)[C@@H](O)[C@H](C)C(=O)N[C@H](C(=O)NCCc1nc(-c2nc(C(=O)NCCCNCCCCN)cs2)cs1)[C@@H](C)O)[C@@H](O[C@@H]1O[C@@H](CO)[C@@H](O)[C@H](O)[C@@H]1O[C@@H]1O[C@H](CO)[C@@H](O)[C@H](OC(N)=O)[C@@H]1O)c1c[nH]cn1` it was “inactive”; in that of `Cc1noc(C)c1NC(=O)Nc1ccc2c(c1)CC(=O)N([C@@H](C)CO)C[C@H](C)[C@@H](CN(C)S(C)(=O)=O)O2`, “inactive”.
In the case of `CC(C)(C)OC(=O)C[C@@H]1CC=CC[C@H](CC(=O)NCCO)C(=O)NCCOC1=O` it was “inactive”.
As for `CC(=O)Nc1ccccc1`, the cytotoxicity call is “inactive”.
To `COc1ccc(S(=O)(=O)Nc2ccc3c(c2)C(=O)N([C@H](C)CO)C[C@@H](C)[C@@H](CN(C)C(=O)CCC(F)(F)F)OCCCC[C@@H](C)O3)cc1` belongs “inactive”; to `C[C@H](CO)N1C[C@H](C)[C@@H](CN(C)Cc2ccccc2)Oc2ccc(NC(=O)Cn3cnnn3)cc2C1=O`, “inactive”.
To `Cc1noc(C)c1S(=O)(=O)Nc1ccc2c(c1)C(=O)N([C@@H](C)CO)C[C@@H](C)[C@@H](CN(C)C(=O)Nc1ccc(C(F)(F)F)cc1)OCCCC[C@H](C)O2` belongs “inactive”; to `C[C@@H]1CN([C@H](C)CO)C(=O)Cc2cc(NC(=O)Nc3ccc(C(F)(F)F)cc3)ccc2O[C@H]1CN(C)C(=O)Nc1ccc(C(F)(F)F)cc1`, “inactive”; to `Cc1noc(C)c1S(=O)(=O)Nc1ccc2c(c1)C(=O)N([C@@H](C)CO)C[C@@H](C)[C@@H](CN(C)C(=O)Nc1cccc3ccccc13)OCCCC[C@H](C)O2`, “inactive”.
To `C[C@H](CO)N1C[C@H](C)[C@H](CN(C)S(C)(=O)=O)OCCCC[C@H](C)Oc2ccc(NS(C)(=O)=O)cc2C1=O` belongs “inactive”.
Take `Cc1ccc(-n2nc(C(C)(C)C)cc2NC(=O)Nc2ccc(OCCN3CCOCC3)c3ccccc23)cc1`: the cytotoxicity call is “active”.
To `C[C@H]1CCCCO[C@H](CN(C)S(=O)(=O)c2ccc(Cl)cc2)[C@@H](C)CN([C@@H](C)CO)C(=O)c2cc(NS(=O)(=O)c3ccc(F)cc3)ccc2O1` belongs “active”.
To `OCc1c[nH]c2ccccc12` belongs “active”; to `CCN(CCO)CCCC(C)Nc1ccnc2cc(Cl)ccc12.O=S(=O)(O)O` (stereo not drawn), “active”.
For the compound `C[C@@H]1CN([C@@H](C)CO)C(=O)c2cc(NC(=O)Cc3ccccc3)ccc2O[C@@H](C)CCCCO[C@H]1CN(C)CC1CCCCC1`, the cytotoxicity call is “active”.
In the case of `O=C(CCCCCCC(=O)Nc1ccc([C@H]2O[C@@H](CN3CCCCCCC3)C[C@H](c3ccccc3)O2)cc1)NO` it was “inactive”; in that of `CSC[C@H]1O[C@H](n2ccc3c(N)ncnc32)[C@@H](O)[C@H]1O`, “inactive”; in that of `C[C@@H]1CCCCO[C@H](CN(C)C(=O)Nc2ccc(C(F)(F)F)cc2)[C@H](C)CN([C@@H](C)CO)C(=O)c2cc(NC(=O)C3CCCCC3)ccc2O1`, “inactive”.
On to `Cc1cc2nc3c(=O)[nH]c(=O)nc-3n(C[C@@H](O)[C@@H](O)[C@@H](O)CO)c2cc1C`, for which the cytotoxicity call is “inactive”.
To `C[C@H]1CN([C@@H](C)CO)S(=O)(=O)c2ccc(-c3ccc(C(=O)N(C)C)cc3)cc2O[C@@H]1CN(C)C(=O)C1CCC1` belongs “inactive”.
To `Cc1ccc(S[C@]2(C(=O)NCc3ccccc3)CC(=O)N(Cc3ccccc3C(F)(F)F)[C@@H]2c2ccc(CO)cc2I)cc1` belongs “inactive”; to `C[C@@H]1CN([C@@H](C)CO)C(=O)c2cc(NC(=O)Nc3ccc(F)cc3)ccc2O[C@@H](C)CCCCO[C@H]1CN(C)Cc1ccc(C(F)(F)F)cc1`, “active”.
In the case of `C[C@@H]1CCCCO[C@@H](CN(C)C)[C@H](C)CN([C@@H](C)CO)C(=O)c2cc(NC(=O)Nc3ccc(C(F)(F)F)cc3)ccc2O1` it was “inactive”; in that of `C[C@@H]1CN([C@H](C)CO)C(=O)Cc2cc(NC(=O)CCCCCC(=O)Nc3ccccc3N)ccc2O[C@H]1CN(C)Cc1ccc(-c2ccccc2)cc1`, “inactive”; in that of `NCC[C@@H]1CC[C@H](NC(=O)C2CC2)[C@@H](CO)O1`, “inactive”.
As for `Nc1ncnc2c1ncn2[C@@H]1O[C@H](CO)C[C@H]1O`, the cytotoxicity call is “inactive”.
To `Cc1noc(C)c1S(=O)(=O)Nc1ccc2c(c1)CC(=O)N([C@@H](C)CO)C[C@H](C)[C@@H](CN(C)S(=O)(=O)c1ccc(Cl)cc1)O2` belongs “inactive”; to `Cc1cc(=O)oc2c(O)c(O)ccc12`, “active”; to `Cc1ccc(S(=O)(=O)Nc2ccc3c(c2)C(=O)N([C@H](C)CO)C[C@@H](C)[C@H](CN(C)C(=O)Nc2cccc4ccccc24)OCCCC[C@@H](C)O3)cc1`, “active”.
In the case of `C[C@@H]1CCCCO[C@@H](CN(C)Cc2ccccc2)[C@H](C)CN([C@H](C)CO)C(=O)c2cc(NC(=O)Nc3ccccc3)ccc2O1` it was “active”.
Consider `C[C@H](CO)N1C[C@H](C)[C@@H](CN(C)C(=O)c2cnccn2)Oc2ncc(C#Cc3ccccn3)cc2C1=O`, for which the cytotoxicity call was “inactive”.
To `C[C@@H]1CN([C@@H](C)CO)C(=O)c2cccc(NC(=O)C3CCCCC3)c2O[C@H]1CN(C)Cc1ccc(Oc2ccccc2)cc1` belongs “inactive”; to `C[C@@H]1CCCCO[C@@H](CN(C)C(=O)Nc2ccc(C(F)(F)F)cc2)[C@H](C)CN([C@H](C)CO)C(=O)c2cc(NC(=O)Cc3ccccc3)ccc2O1`, “active”; to `C[C@@H]1CN([C@H](C)CO)C(=O)c2cc(NC(=O)NC3CCCCC3)ccc2O[C@@H](C)CCCCO[C@@H]1CN(C)Cc1ccc(Cl)c(Cl)c1`, “inactive”.
To `C[C@@H]1CCCCO[C@H](CN(C)Cc2ccccc2)[C@H](C)CN([C@@H](C)CO)C(=O)c2cc(NS(=O)(=O)c3ccc(Cl)cc3)ccc2O1` belongs “active”; to `C[C@H]1CCCCO[C@H](CN(C)Cc2ccc(Cl)c(Cl)c2)[C@@H](C)CN([C@@H](C)CO)C(=O)c2cc(NC(=O)Nc3cccc4ccccc34)ccc2O1`, “inactive”.
In the case of `COc1ccc(NC(=O)Nc2ccc3c(c2)C(=O)N([C@H](C)CO)C[C@@H](C)[C@@H](CN(C)S(=O)(=O)c2ccc(F)cc2)OCCCC[C@H](C)O3)cc1` it was “inactive”.
Turning to `C[C@@H]1CN([C@H](C)CO)C(=O)c2cccc(NC(=O)Nc3ccc(C(F)(F)F)cc3)c2O[C@H]1CN(C)Cc1ccc(C(F)(F)F)cc1`, the cytotoxicity call was “active”.
To `C[C@@H](O)C#Cc1cnc2c(c1)C(=O)N([C@@H](C)CO)C[C@H](C)[C@@H](CN(C)C(=O)CN1CCOCC1)O2` belongs “inactive”.
To `C[C@@H]1CN([C@H](C)CO)C(=O)Cc2cc(NC(=O)CCCCCC(=O)Nc3ccccc3N)ccc2O[C@@H]1CN(C)Cc1ccccc1` belongs “inactive”; to `CO[C@@H]1CN(C)C(=O)c2ccc(NS(C)(=O)=O)cc2OC[C@@H](C)N(C(=O)c2ccc3c(c2)OCO3)C[C@@H]1C`, “inactive”.
In the case of `O=c1[nH]cc(Nc2ccccc2)c(=O)[nH]1` it was “inactive”; in that of `Cc1ccc(S(=O)(=O)Nc2ccc3c(c2)C(=O)N([C@H](C)CO)C[C@@H](C)[C@@H](CN(C)Cc2ccc(Cl)c(Cl)c2)O3)cc1`, “active”.
For `CC1(C)C=C(C(=O)N2CCOCC2)C(C)(C)N1`, the cytotoxicity call is “inactive”.
As for `Cc1ccc(S(=O)(=O)Nc2ccc3c(c2)C(=O)N([C@@H](C)CO)C[C@@H](C)[C@H](CN(C)C(=O)Nc2ccc(C(F)(F)F)cc2)OCCCC[C@@H](C)O3)cc1`, the cytotoxicity call is “inactive”.
With `O=C1CN(c2ccccc2)C=NN1`, the cytotoxicity call is “inactive”.
To `C[C@@H]1CN([C@@H](C)CO)C(=O)c2cc(NC(=O)Cn3cnnn3)ccc2O[C@@H]1CN(C)C(=O)Nc1ccccc1` belongs “inactive”.
To `CC(C)(C)[S@](=O)N1Cc2cc(C(=O)NCC(F)(F)F)nc(-c3cccc(-c4cccc(F)c4)c3)c2[C@@H]1CCO` belongs “active”.
In the case of `C[C@@H]1CN([C@@H](C)CO)C(=O)c2cc(NS(=O)(=O)c3ccc(F)cc3)ccc2O[C@@H](C)CCCCO[C@H]1CN(C)C(=O)C1CCCCC1` it was “inactive”.
Turning to `CCO[C@H]1[C@H]2CC[C@@H]1N(C(=O)N(C)C)CCO2`, the cytotoxicity call is “inactive”.
In the case of `COc1ccc2oc(C(C)=O)cc2c1` it was “inactive”; in that of `Nc1cc(N)nc(SCCC(=O)O)n1`, “inactive”.
In the case of `C[C@H]1CN([C@@H](C)CO)C(=O)Cc2cc(NC(=O)Nc3cccc4ccccc34)ccc2O[C@@H]1CN(C)Cc1ccc(Oc2ccccc2)cc1` it was “inactive”; in that of `Cc1noc(C)c1NC(=O)Nc1ccc2c(c1)C(=O)N([C@@H](C)CO)C[C@@H](C)[C@H](CN(C)C(=O)Nc1ccc(F)cc1)OCCCC[C@H](C)O2`, “inactive”.
In the case of `C[C@@H]1CN([C@H](C)CO)C(=O)c2cc(C#Cc3ccc(F)cc3)cnc2O[C@@H]1CN(C)CC1CCOCC1` it was “inactive”.
With `COc1ccc(-c2cc(=O)c3c(OC)c(OC)c(OC)c(OC)c3o2)cc1OC`, the cytotoxicity call is “inactive”.
In the case of `CC(=O)N(C)C[C@H]1Oc2cc(C#CCN(C)C)ccc2S(=O)(=O)N([C@@H](C)CO)C[C@@H]1C` it was “inactive”; in that of `Cc1ccc(S(=O)(=O)N[C@H](C(=O)NCCn2cc(-c3cccc(/C=C/C(=O)NO)c3)nn2)C(C)C)cc1`, “inactive”.
To `C[C@H]1CN([C@@H](C)CO)C(=O)Cc2cc(NS(=O)(=O)c3cccs3)ccc2O[C@@H]1CN(C)S(=O)(=O)c1cn(C)cn1` belongs “inactive”; to `Cc1noc(C)c1S(=O)(=O)Nc1ccc2c(c1)CC(=O)N([C@@H](C)CO)C[C@H](C)[C@H](CN(C)C(=O)NC(C)C)O2`, “inactive”; to `Cc1noc(C)c1NC(=O)Nc1ccc2c(c1)C(=O)N([C@H](C)CO)C[C@H](C)[C@@H](CN(C)Cc1ccc(Cl)c(Cl)c1)O2`, “inactive”.
On to `C[C@@H]1CN([C@H](C)CO)C(=O)c2cc(NC(=O)CCCN(C)C)ccc2O[C@@H](C)CCCCO[C@@H]1CN(C)S(C)(=O)=O`, for which the cytotoxicity call is “inactive”.
